15 compounds from PubChem BioAssay can be followed below.

For assay [1], the system named is TRPC4 beta (transient receptor potential cation channel C4), mouse. As to the kind of experiment: TRPC4 cation channel opening, retest – cell-based, Fluo4 calcium, HEK293 TRPC4beta/mu-opioid, duplicates, 10 µM, confirmation (AID 2426;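 active = fluorescence ratio normalized to control raised more than 50% in primary screen plus both repeat runs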). The note with it: Fluo4 calcium fluorescence, at 10 µM; stronger effect = higher value.
For assay [2], the system named is transient receptor potential cation channel C4 beta (TRPC4), mouse. Put plainly: TRPC4 cation channel opening, second retest – cell-based, second round, Fluo4, HEK293 TRPC4beta/mu-opioid, 1 µM, confirmation (AID 2461;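 active = primary screen active and over 50% activation in each of two duplicate runs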). The note with it: Fluo4 calcium fluorescence, at 1 µM; stronger effect = higher value.
Assay [3] has as its system TRPC4 (transient receptor potential cation channel C4 beta), mouse. Put plainly: potentiation of DAMGO EC20 TRPC4 response – cell-based, second round, Fluo-4, HEK293 TRPC4beta/mu-opioid, 1 µM, confirmation (AID 2554;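 active = primary screen hit whose fluorescence ratio, in both repeats, exceeds the weak agonist control mean by 3 SD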). Particulars: DAMGO EC20, Fluo-4 calcium flux, at 1 µM; stronger effect = higher value. In general terms: A change in cytosolic calcium serves as a functional read-out for many receptors and channels.

Assay [4] relates to TRPC4 beta (transient receptor potential cation channel C4), mouse. As to the kind of experiment: potentiation of DAMGO EC20 TRPC4 response – cell-based, Fluo-4, HEK293 TRPC4beta/mu-opioid, confirmation (AID 2555). Particulars: DAMGO EC20, Fluo-4 calcium flux, at 10 µM; stronger effect = higher value.
Assay [5] has as its target Short transient receptor potential channel 4 (Mus musculus) (UniProt Q9QUQ5). Put plainly: blockers of DAMGO-evoked TRPC4 calcium flux – cell-based, Fluo4, HEK293 TRPC4beta/mu-opioid, confirmation (AID 2636;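 active = calcium signal cut by more than 3 SD below the full-agonist control yet still positive, in both repeats and the earlier primary screen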). Particulars: at 10 µM; stronger effect = higher value.
The target is the same in assay [6]. Put plainly: blockers of DAMGO-evoked TRPC4 calcium flux – cell-based, second round, Fluo4, HEK293 TRPC4beta/mu-opioid, 1 µM, confirmation (AID 2637;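 active = calcium signal ratio cut to more than 3 SD under the fully stimulated control mean yet still positive, in both repeats and the primary screen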;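 as to inhibition: percent of integrated ratio relative to wells lacking test compound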). Particulars: at 1 µM; stronger effect = higher value.
Assay [7] shares this target. As to the kind of experiment: calcium entry via TRPC4 opening agents – cell-based, HEK293 TRPC4/mu-opioid, Fluo-4 calcium, dose response (AID 434937;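 active = primary screen activator hit with a dose response curve and TRPC4 channel activation at any tested dose; inactive = no activation, no dose response, or not a primary hit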).
Assay [8] shares this target. As to the kind of experiment: potentiation of DAMGO-evoked TRPC4 calcium signal – cell-based, HEK293 TRPC4/mu-opioid, Fluo-4 calcium, EC20 DAMGO, dose response (AID 434941;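 active = earlier screen potentiator hit that boosts the TRPC4 ion channel at some dose, with a dose response; inactive = no potentiation, no dose response, or not a prior hit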;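 also: calcium entry triggered by an EC20 dose of DAMGO at the co-expressed mu-opioid receptor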).
Assay [9] has as its target Short transient receptor potential channel 6 (Mus musculus) (UniProt Q61143). Put plainly: TRPC6 blockade by TRPC4 inhibitor hits – cell-based, HEK293, membrane potential dye, duplicate, selectivity assay for TRPC4 inhibitor project, confirmation (AID 434948;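 active = active in primary screen and both duplicates, each dropping signal beyond three positive-control SD with fluorescence still positive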). Particulars: HEK293 TRPC6, membrane potential dye fluorescence, at 10 µM, stimulated with maximal-effect acetylcholine; stronger effect = higher value.

For assay [10] the target is unchanged. Put plainly: TRPC6 opening by TRPC4 activator hits – cell-based, HEK293, membrane potential dye, duplicate, selectivity assay for TRPC4 activator project, confirmation (AID 434950;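 active = membrane potential signal rise above negative control mean plus 3 SD in both duplicates, also active in the earlier TRPC4 screen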). The note with it: HEK293 TRPC6, membrane potential fluorescence, at 10 µM; activation: stronger effect = higher value; outcome: activation.
Assay [11] has the same target. As to the kind of experiment: positive modulators of mouse TRPC6 channel – HEK293 cells, membrane potential dye, duplicate, selectivity assay for TRPC4 potentiator project, confirmation (AID 434952;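 active = compound raising the membrane signal above positive-control mean plus 3 SD in both repeats, and a primary screen hit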). The note with it: HEK293 TRPC6, membrane potential dye fluorescence, at 10 µM, maximal acetylcholine added after compound; stronger effect = higher value.
Assay [12] addresses Short transient receptor potential channel 4 (Mus musculus) (UniProt Q9QUQ5). Put plainly: calcium flux activators in TRPC4/5HT1a cells, counter-screen for TRPC4 activator project, cell-based, second counter screen, HEK293 TRPC4/5HT1a, Fluo-4 (AID 434977;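 active = calcium signal rise above buffer-control mean plus 5 SD in both duplicates, and also a hit in the primary screen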). The note with it: Fluo-4 calcium flux, at 10 µM; stronger effect = higher value.
A short description of assay [13]: serotonin-gated TRPC4 signal block – cell-based, second counter screen, HEK293 TRPC4/5HT1a, Fluo-4, counter-screen for TRPC4 inhibitor project, confirmation (AID 434978;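 active = primary screen active whose calcium signal fell more than 3 SD beyond the full-serotonin control mean in both duplicate plates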;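 as to outcome: serotonin given first at submaximal then at maximal dose after compound preincubation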). Particulars: Fluo-4 calcium flux, at 10 µM, serotonin added to trigger calcium flux; stronger effect = higher value. For orientation: Counterscreens check selectivity or assay interference.
Assay [14] relates to TRPC4 (mouse), co-expressed with 5HT1a in HEK293. Put plainly: enhancement of serotonin-evoked TRPC4 response – cell-based, second counter screen, HEK293 TRPC4/5HT1a, Fluo-4, counter-screen for TRPC4 potentiator project, confirmation (AID 434979;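 active = signal rise over 3 SD above mean of control wells given weak agonist, in both repeats and first screen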). Particulars: Fluo-4 calcium flux, at 10 µM, serotonin added at its EC20 dose; stronger effect = higher value.
A short description of assay [15]: nonspecific calcium rise without TRPC4 – cell-based, HEK293 mu-opioid receptor line, counter-screen for TRPC4 activator project, confirmation (AID 449723;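 active = hit in primary screen, with calcium signal over 5 SD above buffer well mean in both duplicates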;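 also: counter screen cells carry the mu-opioid receptor alone and lack TRPC4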). The note with it: HEK293 mu-opioid cells, Fluo-4 calcium fluorescence, at 10 µM; stronger effect = higher value.
Assay [16] is described as follows: nonspecific potentiation of DAMGO calcium response – cell-based, HEK293 mu-opioid receptor line, counter-screen for TRPC4 allosteric potentiator project, confirmation (AID 449724;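 active = calcium signal rise more than 3 SD above the low-dose agonist control mean, in both duplicate plates and the primary screen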;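 also: HEK293 cells carrying mu-opioid receptor only with no TRPC4 channel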). The note with it: HEK293 mu-opioid receptor cells, Fluo-4 calcium flux, at 10 µM, compound added before EC20 DAMGO stimulus; stronger effect = higher value.

For part of these data: Potency and affinity values are given separately. Active and inactive are the calls of the source.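 The calls were made as follows, unless noted: active = primary screen hit whose calcium fluorescence ratio, in both repeats, exceeds the weak agonist control mean by 3 SD; inactive = the rest.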

Chain of Short transient receptor potential channel 6 (Mus musculus) (Q61143 whole entry, looked up): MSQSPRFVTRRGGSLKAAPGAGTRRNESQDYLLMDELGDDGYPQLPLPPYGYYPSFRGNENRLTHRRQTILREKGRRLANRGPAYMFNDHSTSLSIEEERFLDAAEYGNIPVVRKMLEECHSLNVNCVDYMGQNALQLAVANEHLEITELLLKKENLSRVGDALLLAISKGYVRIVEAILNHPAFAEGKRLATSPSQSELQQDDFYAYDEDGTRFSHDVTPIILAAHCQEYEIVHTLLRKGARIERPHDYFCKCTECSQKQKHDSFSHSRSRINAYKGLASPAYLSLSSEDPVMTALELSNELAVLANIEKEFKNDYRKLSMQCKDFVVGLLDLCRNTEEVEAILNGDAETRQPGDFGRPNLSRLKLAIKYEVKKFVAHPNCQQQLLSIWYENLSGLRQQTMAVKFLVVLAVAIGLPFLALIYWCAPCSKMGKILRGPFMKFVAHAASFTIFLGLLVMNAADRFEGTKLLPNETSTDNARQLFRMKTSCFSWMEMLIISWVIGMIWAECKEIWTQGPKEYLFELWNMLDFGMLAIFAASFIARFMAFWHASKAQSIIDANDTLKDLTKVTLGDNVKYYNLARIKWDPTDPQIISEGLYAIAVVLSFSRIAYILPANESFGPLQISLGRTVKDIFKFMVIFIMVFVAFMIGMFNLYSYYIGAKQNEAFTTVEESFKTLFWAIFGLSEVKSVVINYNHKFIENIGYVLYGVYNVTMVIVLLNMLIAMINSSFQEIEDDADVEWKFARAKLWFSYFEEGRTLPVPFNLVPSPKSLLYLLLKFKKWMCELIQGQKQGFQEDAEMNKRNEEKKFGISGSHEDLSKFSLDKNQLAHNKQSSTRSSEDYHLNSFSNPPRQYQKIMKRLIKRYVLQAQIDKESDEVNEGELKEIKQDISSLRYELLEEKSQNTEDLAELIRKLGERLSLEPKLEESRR
Chain of Short transient receptor potential channel 4 (Mus musculus) (Q9QUQ5 whole entry, looked up): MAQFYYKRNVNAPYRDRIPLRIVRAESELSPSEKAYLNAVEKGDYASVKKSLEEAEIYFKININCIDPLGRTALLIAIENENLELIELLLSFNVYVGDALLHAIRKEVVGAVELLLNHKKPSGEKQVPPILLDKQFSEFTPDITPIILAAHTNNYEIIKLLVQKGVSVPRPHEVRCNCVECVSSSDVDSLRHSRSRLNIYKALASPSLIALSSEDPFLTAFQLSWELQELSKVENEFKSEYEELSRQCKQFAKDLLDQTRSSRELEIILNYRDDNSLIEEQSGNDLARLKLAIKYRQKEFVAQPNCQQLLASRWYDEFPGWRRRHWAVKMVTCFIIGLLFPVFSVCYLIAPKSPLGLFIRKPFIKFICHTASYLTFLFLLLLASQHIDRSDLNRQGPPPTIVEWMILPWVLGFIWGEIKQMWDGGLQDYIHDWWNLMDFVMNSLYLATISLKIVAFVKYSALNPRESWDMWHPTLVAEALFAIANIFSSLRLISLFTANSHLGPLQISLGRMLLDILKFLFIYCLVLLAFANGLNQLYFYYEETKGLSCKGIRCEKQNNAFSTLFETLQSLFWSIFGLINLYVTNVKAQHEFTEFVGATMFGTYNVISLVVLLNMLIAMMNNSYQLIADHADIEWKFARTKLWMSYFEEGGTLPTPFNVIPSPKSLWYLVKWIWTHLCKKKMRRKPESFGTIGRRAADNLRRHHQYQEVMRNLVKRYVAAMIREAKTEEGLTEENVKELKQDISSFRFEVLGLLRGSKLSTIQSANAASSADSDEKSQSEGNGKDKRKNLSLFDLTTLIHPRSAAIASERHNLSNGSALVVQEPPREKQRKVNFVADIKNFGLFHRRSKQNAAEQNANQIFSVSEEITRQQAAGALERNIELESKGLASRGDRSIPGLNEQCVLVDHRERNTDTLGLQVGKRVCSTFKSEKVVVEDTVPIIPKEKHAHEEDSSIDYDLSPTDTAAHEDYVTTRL

`CC(C)C1=Nc2cccc3cccc(c23)N1`: the result in assay [1], in assay [2], in assay [3], in assay [4], in assay [7] and in assay [8] was inactive. Also, the result in assay [9], in assay [10], in assay [11], in [12], in [14] and in [15] was inactive. Also, the result in assay [16] was inactive. For the same compound, the figures for the inhibition in assay [5], in assay [6] and in assay [13] were 95% (active), 49% (active) and 17.1% (active), respectively.
Regarding `Cc1ccc(C)c2[nH]c(=O)c(CN(CC3CCCO3)C(=S)NCc3ccco3)cc12` (stereo not given), the result in assay [1], in [2], in assay [3], in [4], in assay [6] and in assay [7] was inactive. The result in assay [8], in assay [9], in [10], in assay [11], in assay [12] and in assay [14] was inactive. The outcome in assay [15] and in assay [16] was inactive. In addition, the inhibition is 79% (active) in assay [5] and 37.5% (active) in assay [13].
On to `CC(C)C(=O)Nc1ccc(C(=O)Nc2nnc(C(C)(C)C)s2)cc1`, for which the result in [1], in [2], in [3], in [4], in assay [6] and in assay [7] was inactive. Besides, the outcome in assay [8], in assay [9], in assay [10], in [11], in [12] and in assay [14] was inactive. Also, the result in assay [15] and in [16] was inactive. The inhibition in assay [5] is 57% (active); in [13] it was 35.1% (active).
As to `COc1cc(OC)c(C2N(C)c3ccccc3N2C)cc1OC`, the result in assay [1], in assay [2], in assay [3], in [4], in [6] and in assay [7] was inactive. The result in assay [8], in assay [9], in assay [10], in assay [11], in assay [12] and in [13] was inactive. Besides, the result in assay [14], in assay [15] and in [16] was inactive. For the same compound, in assay [5], the inhibition is 77% (active).
Regarding `O=[N+]([O-])c1cccc(-c2nnc(C3CC3)o2)c1`, the result in assay [1], in assay [2], in [3], in assay [4], in assay [7] and in [8] was inactive. Moreover, the compound was classed as inactive in assay [9], in [10], in assay [11], in assay [12], in [13] and in assay [14]. Also, the result in assay [15] and in [16] was inactive. For the same compound, the values for the inhibition in assay [5] and in assay [6] were 68% (active) and 38% (active), respectively.
Consider `CCOc1cc(/C=C2\C(=N)N3N=CSC3=NC2=O)ccc1OS(=O)(=O)c1ccccc1`, for which the outcome in assay [1], in [2], in [3], in assay [4], in assay [6] and in assay [7] was inactive. Also, the outcome in assay [8], in assay [9], in assay [10], in assay [11], in assay [12] and in assay [14] was inactive. The result in assay [15] and in assay [16] was inactive. Also, the inhibition in assay [5] was 96% (active); in assay [13], 16.2% (active).
Regarding `Cc1ccc(/C=C2\SC(=S)N(C(Cc3ccccc3)C(=O)O)C2=O)cc1` (stereo not given), the outcome in assay [1], in [2], in [3], in [4], in assay [5] and in [6] was inactive. In addition, the outcome in assay [7], in [8], in assay [9], in assay [10], in [11] and in assay [12] was inactive. The result in [14], in assay [15] and in assay [16] was inactive. Moreover, the inhibition in assay [13] is 18.3% (active).
Consider `CC(C)c1ccc(S(=O)(=O)/N=C2\C=C(NS(=O)(=O)c3ccccc3)C(=O)c3ccccc32)cc1`, for which the outcome in assay [1], in [2], in assay [3], in assay [4], in [6] and in assay [7] was inactive. Moreover, the result in assay [8], in assay [10], in assay [11], in assay [12], in assay [14] and in [15] was inactive. The outcome in assay [16] was inactive. Also, the values for the inhibition in [5], in assay [9] and in assay [13] were 81% (active), 21.5% (active) and 19.2% (active), respectively.
Turning to `CC1Oc2ccccc2C=C1/C=N/Nc1ccc(C(=O)O)cc1` (stereo not given), the outcome in assay [1], in assay [2], in assay [3], in assay [4], in assay [7] and in assay [8] was inactive. The compound was classed as inactive in assay [9], in [10], in [11], in assay [12], in [14] and in [15]. Further, the outcome in assay [16] was inactive. Further, the inhibition in assay [5] is 82% (active); in assay [6], 51% (active); in [13] it was 38.1% (active).
`CN(Cc1ccccc1)C(=O)CSc1nnc(-c2ccco2)n1-c1ccccc1`: the outcome in [1], in assay [2], in assay [3], in assay [4], in assay [7] and in assay [8] was inactive. In addition, the compound was classed as inactive in assay [9], in assay [10], in assay [11], in assay [12], in assay [13] and in [14]. Also, the outcome in [15] and in assay [16] was inactive. The inhibition in assay [5] is 71% (active); in [6], 43% (active).
With `CSc1nc(N2CCOCC2)c2c3c(sc2n1)CCCC3`, the result in assay [1], in assay [2], in assay [3], in assay [4], in [6] and in assay [7] was inactive. Further, the result in assay [8], in [9], in [10], in assay [11], in assay [12] and in assay [14] was inactive. Also, the result in assay [15] and in [16] was inactive. For the same compound, the inhibition was 75% (active) in assay [5] and 37.5% (active) in [13].
For `COc1ccc(C(=O)Nc2nc(-c3cccs3)cs2)cc1`, the result in assay [1], in assay [2], in assay [3], in assay [4], in assay [6] and in assay [7] was inactive. Besides, the result in [8], in assay [9], in assay [10], in [11], in assay [12] and in assay [14] was inactive. Moreover, the result in [15] and in assay [16] was inactive. Also, the inhibition in [5] is 85% (active); in assay [13] it was 36.4% (active).
Take `CC1(C)CC(NC(=O)c2cc(COc3cccc(C(F)(F)F)c3)on2)CCO1` (stereo not given): the outcome in assay [1], in assay [2], in [3], in assay [4], in assay [6] and in assay [7] was inactive. The result in [8], in [9], in [10], in assay [11], in assay [12] and in assay [14] was inactive. Moreover, the result in [15] and in [16] was inactive. The figures for the inhibition in assay [5] and in assay [13] were 90% (active) and 25.2% (active), respectively.
Take `N#CCCn1cc(CNCc2ccccc2)c(-c2cccc([N+](=O)[O-])c2)n1`: the result in [1], in assay [2], in assay [3], in assay [4], in assay [7] and in [8] was inactive. In addition, the compound was called inactive in [9], in assay [10], in assay [11], in assay [12], in [14] and in assay [15]. Also, in assay [16], the result was inactive. The results for the inhibition in assay [5], in assay [6] and in assay [13] were 65% (active), 36% (active) and 30.7% (active), respectively.
As to `O=C(Cc1ccccc1[N+](=O)[O-])OCc1cccc([N+](=O)[O-])c1`, the outcome in assay [1], in assay [2], in [3], in [4], in assay [7] and in assay [8] was inactive. Further, the call in assay [9], in assay [10], in [11], in assay [12], in [14] and in assay [15] was inactive. For the same compound, the result in assay [16] was inactive. For the same compound, the figures for the inhibition in assay [5], in [6] and in assay [13] were 92% (active), 62% (active) and 35% (active), respectively.

Usually inhibition stands for the relative decrease from the control value, in per cent.
